In PubChem BioAssay (Tox21):
Inconclusive results are not listed. Activity calls are given as the source filed them. Unless noted, calls follow the shape of the dose curve; as a rule, active = well fitted curve in the direction sought with a large enough effect in the repeat runs; inconclusive = weak or mixed curves; inactive = no such curve, though single readings can be large; an effect the other way counts as inactive or inconclusive.

How the values were obtained:
[1] = qHTS assay to identify small molecule antagonists of the estrogen receptor alpha (ER-alpha) signaling pathway using the BG1 cell line in the presence of 0.1 nM 17-beta-estradiol - cell viability counter screen (AID 1259241); also: nearly all actives have a fitted effect of over 40% in size
Method in brief: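 Cells were plated and left 24 hr, compounds in DMSO were pinned in, 17beta-estradiol was added to 0.1 nM final, and after 22 hr CellTiter-Fluor reagent was added for 30 min before fluorescence was read.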

[2] = qHTS assay to identify small molecule antagonists of the androgen receptor (AR) signaling pathway using the MDA cell line in the presence of 0.5 nM R1881 - cell viability counter screen (AID 1259242); also: nearly all actives have a fitted effect of over 45% in size
Method in brief: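 R1881 at 0.5 nM final stimulated MDA-kb2 cells during 16 hr compound treatment at 37C. Cytotoxicity read: CellTiter-Fluor fluorescence after 30 min.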

[3] = biological target: Estrogen receptor (Homo sapiens) (UniProt P03372); experiment: qHTS assay to identify small molecule antagonists of the estrogen receptor alpha (ER-alpha) signaling pathway using the BG1 cell line in the presence of 0.1 nM 17-beta-estradiol (AID 1259244); also: nearly all actives have a fitted effect of over 50% in size
Method in brief: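 VM7Luc4E2; 4xERE-luciferase; 0.1 nM E2 final; 22 h co-incubation, 37C; ONE-Glo luminescence after 30 min at room temperature.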

[4] = qHTS assay to identify small molecule HDAC inhibitors (AID 1259364);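 also: wild-type HCT-116 cells with endogenous class I/II HDAC activity; top concentration of the series differs between compounds; nearly all actives have a fitted effect of over 45% in size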
Method in brief: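 Relative class I and II HDAC activity is taken from the luminogenic signal in HCT-116 cells, with compound exposure 2 hr and reagent development 30 min at room temperature.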

[5] = qHTS assay to identify small molecule agonists of the sonic hedgehog signaling (Shh) pathway - cell viability counter screen (AID 1259366); also: nearly all actives have a fitted effect of over 50% in size; also: potency is read from the fitted curve at half-maximal effect
Method in brief: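 Cells are plated at 2,000 per well and left 4hr at 37C, 5% CO2 before compound addition. After 23hr of treatment, CellTiter-Fluor reagent is added for 1hr at 37C and fluorescence is measured.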

[6] = qHTS assay to identify small molecule agonists of the sonic hedgehog signaling (Shh) pathway (AID 1259368; calls by dose curve;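 also: NIH/3T3-derived 3T3Gli1-Luc cells carrying a stable Gli1-driven firefly luciferase reporter; series mostly up to about 92 µM; nearly all actives have a fitted effect of over 15% in size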)
Method in brief: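 Mouse fibroblast (NIH/3T3) reporter cells with stably integrated Gli1-Luc were treated 24 hr with compound; firefly luciferase luminescence served as the read-out.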

[7] = qHTS assay to identify small molecule antagonists of the sonic hedgehog signaling (Shh) pathway (AID 1259369; calls by dose curve; also: nearly all actives have a fitted effect of over 45% in size; also: potency is read from the fitted curve at half-maximal effect)
Method in brief: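 Conditioned medium drives Shh signalling in 3T3Gli1-Luc cells; compounds in DMSO co-applied, 24hr at 37 C, then luciferase luminescence.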

[8] = biological target: Estrogen receptor beta (Homo sapiens) (UniProt Q92731); experiment: qHTS assay to identify small molecule antagonists of the estrogen receptor beta (ER-beta) signaling pathway (AID 1259378; active = well fitted inhibition curve with a large enough effect in the signal ratio in the repeat runs, not every such curve was filed as active; the % refers to the signal ratio; also: potency is read from the fitted curve at half-maximal effect)
Method in brief: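 ER-beta-UAS-bla HEK293T (GripTite) cells in 2% charcoal-stripped FBS medium were preincubated 6 hr at 37C, dosed with compound, then stimulated with 1 nM E2 (final) for 16 hr; beta-lactamase reporter read by B/G FRET fluorescence after 2 hr substrate loading.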

[9] = qHTS assay to identify small molecule agonists of the androgen receptor (AR) signaling pathway in the presence of an antagonist - cell viability counter screen (AID 1259379);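 also: MDA-kb2 human breast cancer cells carrying an MMTV luciferase reporter; series mostly up to about 92 µM; nearly all actives have a fitted effect of over 25% in size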
Method in brief: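 A CellTiter-Fluor read-out measured viability of MDA-kb2 reporter cells (MMTV promoter with AR and GR response elements). Treatment: nilutamide 3.0uM final with compounds at 15 concentrations, 16 hr, 37C, 0% CO2.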

[10] = qHTS assay to identify small molecule antagonists of the estrogen receptor beta (ER-beta) signaling pathway - cell viability counter screen (AID 1259382); also: nearly all actives have a fitted effect of over 55% in size; also: potency is read from the fitted curve at half-maximal effect
Method in brief: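 Agonist-stimulated (1nM E2) ER-beta-UAS-bla HEK293T cells are incubated with library compounds for 16 hr at 37C. Cell viability is then assessed in the reporter-assay wells by adding CellTiter-Glo and reading luminescence after 30 min.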

[11] = biological target: Estrogen receptor (Homo sapiens) (UniProt P03372); experiment: qHTS assay to identify small molecule agonists of the estrogen receptor alpha (ER-alpha) signaling pathway in the presence of an antagonist (AID 1259383; calls by dose curve; also: top concentration of the series differs between compounds; nearly all actives have a fitted effect of over 15% in size)
Method in brief: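 Using VM7Luc4E2 cells seeded 24hr before treatment, antagonist ICI-182,780 (10.0nM final) was added, followed by compounds at 15 concentrations. Plates incubated 22hr; ONE-Glo luminescence quantified reporter activity.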

[12] = biological target: Thyrotropin receptor (Homo sapiens) (UniProt P16473); experiment: qHTS assay to identify small molecule antagonists of the thyroid stimulating hormone receptor (TSHR) signaling pathway (AID 1259385; calls by dose curve; also: nearly all actives have a fitted effect of over 20% in size; also: potency is read from the fitted curve at half-maximal effect)
Method in brief: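 TSHR-HEK293 cells were plated and held 18 h at 37C/5% CO2, then given compound plus Ro20-1724 and stimulated with TSH at 1.5 ng/mL final. After 30 min at room temperature, cAMP was detected with cAMP-d2/anti-cAMP-cryptate (1 h) by fluorescence.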

[13] = qHTS assay to identify small molecule phospholipidosis (PLD) inducers (AID 1259344; active = well fitted curve in the direction sought with a large enough effect; an effect the other way counts as inactive or inconclusive)
Method in brief: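 HepG2 cells grown on collagen I take up LipidTOX Red while exposed to compound for 24 h; after fixation they are imaged at 20x and pit metrics are extracted.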

[14] = qHTS assay to identify small molecule HDAC inhibitors - cell viability counter screen (AID 1259365); also: series mostly up to about 92 µM; nearly all actives have a fitted effect of over 50% in size
Method in brief: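 Counter screen in wild-type HCT-116 cells: compounds dissolved in DMSO are pin-transferred onto overnight-plated cells and left 2hr at 37C. ATP-based CellTiter-Glo luminescence then measures viable cells.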

[15] = qHTS assay to identify small molecule antagonists of the sonic hedgehog signaling (Shh) pathway - cell viability counter screen (AID 1259367); also: nearly all actives have a fitted effect of over 55% in size; also: potency is read from the fitted curve at half-maximal effect
Method in brief: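 After a 4 hr settling period, 3T3 Gli1-Luc cells were treated with DMSO-dissolved chemicals and conditioned medium, kept 24 hr at 37C in 5% CO2, and assayed for viability by CellTiter-Fluor fluorescence following 1 hr reagent incubation.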

[16] = qHTS assay to identify small molecule agonists of the estrogen receptor beta (ER-beta) signaling pathway - cell viability counter screen (AID 1259380); also: nearly all actives have a fitted effect of over 30% in size; also: potency is read from the fitted curve at half-maximal effect
Method in brief: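 Cells used were ER-beta-UAS-bla HEK293T in medium with 2% charcoal-stripped FBS. They were treated for 16 hr at 37C. Viability came from CellTiter-Glo luminescence.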

[17] = qHTS assay to identify small molecule agonists or antagonists of the thyroid stimulating hormone receptor (TSHR) signaling pathway - wild type cell line counter screen (AID 1259384; calls by dose curve; also: potency is read from the fitted curve at half-maximal effect)
Method in brief: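 Wild-type HEK293 cells were plated 18 h at 37 C/5% CO2, pin-dosed with compound plus Ro20-1724 medium, held 30 min at room temperature, then given cAMP-d2 and anti-cAMP-cryptate; fluorescence was read after 1 h. Fifteen concentrations, triplicate.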

[18] = biological target: Estrogen receptor beta (Homo sapiens) (UniProt Q92731); experiment: qHTS assay to identify small molecule agonists of the estrogen receptor beta (ER-beta) signaling pathway (AID 1259377; active = well fitted activation curve with a large enough effect in the signal ratio in the repeat runs, not every such curve was filed as active; the % refers to the signal ratio; also: potency is read from the fitted curve at half-maximal effect)
Method in brief: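 Agonist mode cell assay in GripTite HEK293T cells expressing an ER-beta fusion that drives beta-lactamase from an Upstream Activator Sequence; 16 hr compound exposure at 37C, then 2 h LiveBLAzer B/G FRET substrate at room temperature, fluorescence read-out.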

[19] = biological target: Androgen receptor (Homo sapiens) (UniProt P10275); experiment: qHTS assay to identify small molecule agonists of the androgen receptor (AR) signaling pathway in the presence of an antagonist (AID 1259381; calls by dose curve; also: nearly all actives have a fitted effect of over 15% in size)
Method in brief: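 Using human MDA-kb2 cells with an MMTV promoter–luciferase construct (AR and GR response elements), agonist activity is scored under 3.0uM nilutamide (final) co-treatment; 16hr incubation, 37C, luminescence readout via ONE-Glo.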

Measured: Potency

Sequence of Estrogen receptor (Homo sapiens) (P03372 whole entry, looked up): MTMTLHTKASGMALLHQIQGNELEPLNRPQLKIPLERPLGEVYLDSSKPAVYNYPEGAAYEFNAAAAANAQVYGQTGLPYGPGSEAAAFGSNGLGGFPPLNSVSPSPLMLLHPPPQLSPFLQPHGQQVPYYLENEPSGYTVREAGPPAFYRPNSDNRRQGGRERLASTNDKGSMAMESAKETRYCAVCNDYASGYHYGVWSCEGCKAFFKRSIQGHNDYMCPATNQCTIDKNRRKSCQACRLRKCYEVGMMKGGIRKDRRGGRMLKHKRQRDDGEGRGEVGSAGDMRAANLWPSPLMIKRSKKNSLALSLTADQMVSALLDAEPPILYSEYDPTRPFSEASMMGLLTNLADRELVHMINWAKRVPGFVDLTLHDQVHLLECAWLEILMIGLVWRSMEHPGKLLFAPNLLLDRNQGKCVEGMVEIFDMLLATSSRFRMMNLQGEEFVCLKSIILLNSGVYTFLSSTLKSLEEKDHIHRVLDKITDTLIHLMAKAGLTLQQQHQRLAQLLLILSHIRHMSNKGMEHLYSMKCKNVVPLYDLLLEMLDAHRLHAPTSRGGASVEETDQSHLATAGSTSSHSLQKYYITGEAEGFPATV
Sequence of Estrogen receptor beta (Homo sapiens) (Q92731 whole entry, looked up, the tested form may be a part): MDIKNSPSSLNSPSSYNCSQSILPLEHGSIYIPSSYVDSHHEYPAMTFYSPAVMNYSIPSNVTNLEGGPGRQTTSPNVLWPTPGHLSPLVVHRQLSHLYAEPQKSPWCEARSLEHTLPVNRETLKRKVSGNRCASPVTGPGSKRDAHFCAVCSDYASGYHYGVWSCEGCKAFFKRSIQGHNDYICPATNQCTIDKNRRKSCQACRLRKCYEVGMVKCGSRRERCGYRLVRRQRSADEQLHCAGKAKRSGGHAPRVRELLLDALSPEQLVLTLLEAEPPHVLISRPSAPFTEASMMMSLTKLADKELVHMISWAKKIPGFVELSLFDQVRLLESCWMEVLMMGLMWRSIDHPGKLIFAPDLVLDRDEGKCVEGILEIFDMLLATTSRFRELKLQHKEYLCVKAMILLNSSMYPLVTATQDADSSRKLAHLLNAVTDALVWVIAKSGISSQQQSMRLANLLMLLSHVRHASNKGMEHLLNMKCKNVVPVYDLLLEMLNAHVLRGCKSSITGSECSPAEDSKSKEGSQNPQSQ
Sequence of Thyrotropin receptor (Homo sapiens) (P16473 whole entry, looked up): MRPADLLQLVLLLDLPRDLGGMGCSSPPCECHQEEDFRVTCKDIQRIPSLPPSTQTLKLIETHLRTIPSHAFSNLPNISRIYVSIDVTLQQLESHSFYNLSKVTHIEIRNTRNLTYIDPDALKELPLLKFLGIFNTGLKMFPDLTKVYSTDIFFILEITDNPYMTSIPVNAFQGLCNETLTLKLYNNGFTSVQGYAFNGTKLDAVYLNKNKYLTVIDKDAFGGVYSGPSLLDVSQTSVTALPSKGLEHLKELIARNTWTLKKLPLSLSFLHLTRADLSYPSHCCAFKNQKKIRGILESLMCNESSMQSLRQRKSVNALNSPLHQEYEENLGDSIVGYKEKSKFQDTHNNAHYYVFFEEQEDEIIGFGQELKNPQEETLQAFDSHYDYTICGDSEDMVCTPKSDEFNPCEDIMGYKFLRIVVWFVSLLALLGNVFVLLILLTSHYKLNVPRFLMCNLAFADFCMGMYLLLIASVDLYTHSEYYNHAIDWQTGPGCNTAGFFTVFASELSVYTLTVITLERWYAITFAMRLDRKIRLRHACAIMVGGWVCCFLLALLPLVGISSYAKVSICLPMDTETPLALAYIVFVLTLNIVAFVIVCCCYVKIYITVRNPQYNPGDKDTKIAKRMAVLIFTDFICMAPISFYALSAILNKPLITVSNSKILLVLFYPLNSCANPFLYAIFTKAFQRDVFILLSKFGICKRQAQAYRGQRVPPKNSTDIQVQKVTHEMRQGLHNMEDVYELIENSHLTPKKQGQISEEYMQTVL
Sequence of Androgen receptor (Homo sapiens) (P10275 whole entry, looked up): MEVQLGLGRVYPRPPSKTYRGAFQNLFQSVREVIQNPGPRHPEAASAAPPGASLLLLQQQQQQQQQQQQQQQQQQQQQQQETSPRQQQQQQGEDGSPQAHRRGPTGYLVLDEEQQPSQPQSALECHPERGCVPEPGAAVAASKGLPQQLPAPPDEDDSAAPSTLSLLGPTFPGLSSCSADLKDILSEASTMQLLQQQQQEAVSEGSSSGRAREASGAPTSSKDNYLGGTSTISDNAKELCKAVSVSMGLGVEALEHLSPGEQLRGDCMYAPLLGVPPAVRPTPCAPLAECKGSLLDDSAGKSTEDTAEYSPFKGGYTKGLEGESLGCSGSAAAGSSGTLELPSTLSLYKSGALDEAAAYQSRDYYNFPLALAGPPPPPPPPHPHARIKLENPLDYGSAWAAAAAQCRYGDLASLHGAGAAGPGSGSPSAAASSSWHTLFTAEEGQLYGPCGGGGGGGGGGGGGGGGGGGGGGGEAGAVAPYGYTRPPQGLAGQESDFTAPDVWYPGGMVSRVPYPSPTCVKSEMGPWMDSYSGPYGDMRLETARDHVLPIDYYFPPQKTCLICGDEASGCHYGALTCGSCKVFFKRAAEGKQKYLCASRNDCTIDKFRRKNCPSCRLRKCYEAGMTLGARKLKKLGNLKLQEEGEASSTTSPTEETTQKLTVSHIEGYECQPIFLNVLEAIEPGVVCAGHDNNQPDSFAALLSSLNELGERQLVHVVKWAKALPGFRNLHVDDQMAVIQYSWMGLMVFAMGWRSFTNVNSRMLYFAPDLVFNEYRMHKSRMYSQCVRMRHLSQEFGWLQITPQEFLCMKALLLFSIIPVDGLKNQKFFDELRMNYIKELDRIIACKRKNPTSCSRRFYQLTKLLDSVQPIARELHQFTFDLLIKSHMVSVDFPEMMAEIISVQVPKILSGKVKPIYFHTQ

CC(C)(C)c1cc(CCC(=O)OCC(COC(=O)CCc2cc(C(C)(C)C)c(O)c(C(C)(C)C)c2)(COC(=O)CCc2cc(C(C)(C)C)c(O)c(C(C)(C)C)c2)COC(=O)CCc2cc(C(C)(C)C)c(O)c(C(C)(C)C)c2)cc(C(C)(C)C)c1O
inactive: [1] | [2] | [3] | [4] | [5] | [6] | [7] | [8] | [9] | [10] | [11] | [12]

CCOC(=S)SSC(=S)OCC
inactive: [1] | [2] | [13] | [4] | [14] | [5] | [15] | [6] | [7] | [9] | [16] | [10] | [11] | [17] | [12]

O=S1(=O)c2cccc3cccc(c23)N1CCCN1CCN(c2ccc(F)cc2)CC1
inactive: [1] | [2] | [13] | [4] | [14] | [5] | [15] | [6] | [7] | [18] | [9] | [10] | [11] | [17] | [12]

CNCC[C@@H](Oc1ccccc1C)c1ccccc1
active: [10] 23.7 µM
inactive: [1] | [2] | [13] | [4] | [14] | [5] | [6] | [9] | [19] | [17]

Oc1ccc(C(O)CNCCCCCCNCC(O)c2ccc(O)c(O)c2)cc1O (stereo unspecified)
inactive: [1] | [2] | [13] | [4] | [14] | [6] | [7] | [16] | [10] | [12]
active: [5] 8.41 µM | [15] 29.8 µM | [17] 6.19 µM

OCC1CC2CC1C1CCC(CO)C21 (stereo unspecified)
inactive: [1] | [2] | [3] | [4] | [5] | [15] | [6] | [7] | [9] | [11] | [17] | [12]

Cc1c(Cn2ccnc2)c2ccccc2n1CCC(=O)O
inactive: [1] | [2] | [13] | [4] | [14] | [5] | [6] | [7] | [18] | [8] | [9] | [16] | [10] | [12]

O=C(O)Cn1c(C(=O)Nc2nc(-c3ccccc3Cl)cs2)cc2ccccc21
inactive: [1] | [2] | [13] | [4] | [14] | [15] | [6] | [7] | [9] | [10] | [11] | [17] | [12]

CC(C)(C)C(=O)OCOP(=O)(COCCn1cnc2c(N)ncnc21)OCOC(=O)C(C)(C)C
inactive: [1] | [2] | [13] | [4] | [14] | [6] | [18] | [8] | [10] | [17] | [12]
active: [5] 10.6 µM | [15] 9.44 µM | [7] 2.98 µM

CC(=O)OCCc1ccccc1
inactive: [1] | [2] | [3] | [4] | [5] | [6] | [7] | [9] | [16] | [10] | [11] | [17] | [12]

CN1CCC(=C2c3ccccc3C=Cc3ccccc32)CC1
inactive: [1] | [2] | [13] | [4] | [14] | [5] | [15] | [6] | [18] | [8] | [9] | [11] | [12]
active: [7] 0.335 µM | [16] 26.6 µM | [10] 21.1 µM

O=C(c1ccc(O)cc1)c1ccc(O)cc1
inactive: [1] | [2] | [3] | [5] | [6] | [8] | [9] | [16] | [19] | [10]
active: [18] 6.11 µM

CC(C)NCC(O)c1cc(O)cc(O)c1 (stereo unspecified)
inactive: [1] | [2] | [13] | [4] | [14] | [5] | [6] | [7] | [9] | [16] | [10] | [12]
active: [17] 8.1 µM

CC1CCc2cc(F)cc3c(=O)c(C(=O)O)cn1c23 (stereo unspecified)
inactive: [1] | [2] | [13] | [4] | [14] | [5] | [15] | [6] | [7] | [18] | [9] | [16] | [10] | [17]

O=C(Nc1ccccc1)OCC(CN1CCCCC1)OC(=O)Nc1ccccc1 (stereo unspecified)
active: [8] 26.6 µM | [16] 26.6 µM | [12] 18.8 µM
inactive: [1] | [2] | [13] | [4] | [14] | [15] | [6] | [18] | [9] | [11] | [17]

Cc1ccccn1
inactive: [1] | [2] | [13] | [4] | [14] | [15] | [6] | [7] | [18] | [8] | [9] | [16] | [10]

CN(c1nccc(=O)[nH]1)C1CCN(c2nc3ccccc3n2Cc2ccc(F)cc2)CC1
inactive: [1] | [2] | [13] | [4] | [14] | [5] | [15] | [6] | [7] | [9] | [10] | [11] | [12]

Nc1nc(N)c(-c2ccccc2)s1
inactive: [1] | [2] | [13] | [4] | [14] | [5] | [6] | [7] | [9] | [10]
